This assay can be described thus: modulators of mitochondrial supercomplex assembly, cell-based, luminescence, Hoechst nuclei count (AID 1645838).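 For all read-outs here: control cybrid cells.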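 For z-score: higher means more mitochondrial supercomplex formation.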 Particulars: Cells, luminescence/Hoechst cell count ratio, supercomplex reporter; for z-score: stronger effect = higher value; for cell count: measured here: cell number, Hoechst nuclei count.
Setting [1] is: library stock concentration (final well concentration not given) 80 uM.
Where [2] appears, read: library stock concentration (final well concentration not given) 400 uM.
Setting [3] is: library stock concentration (final well concentration not given) 2 mM.
The mark [4] stands for this setting: library stock concentration (final well concentration not given) 10 mM.
Setting [5] is: library stock concentration (final well concentration not given) 46 uM.
Where [6] appears, read: library stock concentration (final well concentration not given) 278 uM.
[7] abbreviates: library stock concentration (final well concentration not given) 1.67 mM.

We go through 22 compounds from PubChem BioAssay AID1645838 (ICCB-Longwood Screening Facility, Harvard Medical School, 2021).

Several values for one entry are separate records, joined by “and”; a condition that tells them apart may be missing. Identical values can stand only once. The campaign covered roughly 2,000 compounds. About 100 (5%) were called active. Cut-off read from the data, not from the text of the source: active = z-score above about 2; inactive = the rest. For the sample, actives were picked, then their nearest neighbours and some compounds at random.

Regarding `COc1cc(Cc2cnc(N)nc2N)c2c(c1OC)OC(C1CC1)C=C2` (stereo unspecified), the z-score under setting [1] was -0.274 (inactive), the z-score under setting [2] is -0.19 (inactive), the z-score under setting [3] is -0.518 (inactive) and the z-score under setting [4] is -0.337 (inactive). For the same compound, the cell count was 5160 under setting [1], 5070 under setting [2], 5260 under setting [3] and 4960 under setting [4].
Take `CC(Sc1nc2ccccc2[nH]1)C(=O)N/N=C/c1cc(Br)ccc1O` (stereo unspecified): the z-score is -0.336 (inactive) and the cell count amounted to 5170.
As to `CC(Sc1nc2ccccc2[nH]1)C(=O)NN=Cc1cc(Br)ccc1O` (stereo unspecified), the z-score runs as follows: under setting [5], -1.02 (inactive); under setting [6], -0.707 (inactive); under setting [7], -0.734 (inactive); under setting [4], 3.92 (active). In addition, the cell count runs as follows: under setting [5], 7560; under setting [6], 6830; under setting [7], 7060; under setting [4], 3080.
In the case of `CC/C=C\C/C=C\C/C=C\C/C=C\C/C=C\C/C=C\CCC(=O)NCCO`, the z-score was -0.366 (inactive) and the cell count is 5340.
Turning to `COc1ccc(CCOC2CCCCC2N2CCC(O)C2)cc1OC` (stereo unspecified), the z-score was 0.0501 (inactive) under setting [1], 0.255 (inactive) under setting [2], -0.0276 (inactive) under setting [3] and -0.648 (inactive) under setting [4]. Further, the cell count reads like this: under setting [1], 5440; under setting [2], 4950; under setting [3], 5110; under setting [4], 5070.
Regarding `CN1CCN(c2ccc(Nc3cc(-c4cccc(-n5ccc6cc(C7CC7)cc(F)c6c5=O)c4CO)cn(C)c3=O)nc2)CC1`, the z-score reads like this: under setting [5], -0.128 (inactive); under setting [6], 0.295 (inactive); under setting [7], 0.189 (inactive); under setting [4], 2.34 (active). Also, the cell count runs as follows: under setting [5], 6870; under setting [6], 6260; under setting [7], 6670; under setting [4], 4620.
With `Cc1ccc(-c2ccc3c(c2)C=C(C(=O)Nc2ccc(C[N+](C)(C)C4CCOCC4)cc2)CCC3)cc1`, the z-score is, setting by setting: under setting [1], 0.0335 (inactive); under setting [2], -0.0352 (inactive); under setting [3], 0.025 (inactive); under setting [4], 0.462 (inactive). In addition, the cell count by setting is: under setting [1], 6000; under setting [2], 5610; under setting [3], 5740; under setting [4], 4810.
As to `CCCCc1ccc(O)cc1O`, the z-score under setting [1] was -0.0561 (inactive), the z-score under setting [2] was -0.187 (inactive), the z-score under setting [3] was -0.116 (inactive) and the z-score under setting [4] was -0.378 (inactive). Besides, the cell count was 5090 under setting [1], 5680 under setting [2], 5060 under setting [3] and 5370 under setting [4].
For the compound `CCC1C(=O)N(C)c2cnc(Nc3ccc(C(=O)NC4CCC(N5CCN(CC6CC6)CC5)CC4)cc3OC)nc2N1C(C)C` (stereo unspecified), the outcome is “inactive; censored for cell count” (library stock 80 µM), “inactive; censored for cell count” (library stock 400 µM), “inactive; censored for cell count” (library stock 2 mM) and “inactive; censored for cell count” (library stock 10 mM).
With `CC(C)c1ccc(-c2cc(=O)c3ccccc3o2)cc1`, the z-score runs as follows: under setting [1], 0.0844 (inactive); under setting [2], 1e-05 (inactive); under setting [3], -0.0931 (inactive); under setting [4], -0.264 (inactive). Further, the cell count turned out to be 5390 under setting [1], 5660 under setting [2], 5670 under setting [3] and 5910 under setting [4].
As to `CCc1nc(N)nc(N)c1-c1ccc(Cl)cc1`, the z-score under setting [5] is -0.369 (inactive), the z-score under setting [6] was -0.308 (inactive), the z-score under setting [7] is -0.256 (inactive) and the z-score under setting [4] is 2.87 (active). For the same compound, the cell count is, setting by setting: under setting [5], 6220; under setting [6], 5950; under setting [7], 4990; under setting [4], 2210.
For `Cc1nc(C(=O)N2CCCC2Cc2nnc(-c3ccccc3)o2)c(-c2ccccc2F)s1` (stereo unspecified), the z-score by setting is: under setting [1], -0.436 (inactive); under setting [2], -0.462 (inactive); under setting [3], -0.287 (inactive); under setting [4], -0.37 (inactive). For the same compound, the cell count under setting [1] stood at 6270, the cell count under setting [2] amounted to 5950, the cell count under setting [3] was found to be 5640 and the cell count under setting [4] came to 5740.
Turning to `CCCCC[C@H](O)/C=C/[C@H]1C(=O)C[C@H](O)[C@@H]1C/C=C\CCCC(=O)OCC(O)CO` (stereo partly specified), the z-score is 0.539 (inactive) and the cell count came to 4970.
On to `CCCCC[C@H](O)/C=C/[C@@H]1[C@@H](C/C=C/CCCC(=O)O)[C@@H](O)C[C@H]1O`, for which the z-score is -0.886 (inactive) and -1.17 (inactive); the cell count was 5940 and 5560.
Turning to `CC(=O)Nc1ccc(C(=O)Nc2sc(Nc3ccccc3)nc2C(N)=O)cc1`, the z-score by setting is: under setting [1], 0.365 (inactive); under setting [2], 0.37 (inactive); under setting [3], 2.89 (active); under setting [4], 5.1 (active). Moreover, the cell count by setting is: under setting [1], 5180; under setting [2], 5070; under setting [3], 3500; under setting [4], 2950.
Regarding `CC(=O)Nc1ccc(NC(=S)NC(=O)c2ccc(C(C)(C)C)cc2)cc1`, the z-score was 1.3 (inactive) and the cell count worked out at 5410.
On to `COc1ccc(C(=O)Nc2sc(Nc3ccccc3)nc2C(N)=O)cc1`, for which the z-score is 0.24 (inactive) under setting [1], 0.382 (inactive) under setting [2], -0.143 (inactive) under setting [3] and 1.05 (inactive) under setting [4]. In addition, the cell count was found to be 4690 under setting [1], 4800 under setting [2], 4780 under setting [3] and 4300 under setting [4].
Regarding `CCCCC[C@H](O)CC[C@@H]1[C@@H](CCCCCCC(=O)O)[C@@H](O)C[C@H]1O`, the z-score was -0.187 (inactive) and the cell count was 5660.
Consider `COc1cc(Nc2ncc(F)c(Nc3ccc4c(n3)NC(=O)C(C)(C)O4)n2)cc(OC)c1OC`, for which the z-score is, setting by setting: under setting [1], -0.348 (inactive); under setting [2], -0.268 (inactive); under setting [3], 0.433 (inactive); under setting [4], 2.15 (active). For the same compound, the cell count reads like this: under setting [1], 4400; under setting [2], 3910; under setting [3], 3800; under setting [4], 1990.
As for `CCCCCCCCCCCCCCNC(=O)C1CCCCC1`, the z-score is -0.131 (inactive) and the cell count amounted to 5060.
Take `COc1cc(C(C)C)c2c(c1)S(=O)(=O)N(COc1cc(=O)n3cccc(OCCN4CCCCC4)c3n1)C2=O`: the z-score reads like this: under setting [5], -0.456 (inactive); under setting [6], -0.0963 (inactive); under setting [7], -0.654 (inactive); under setting [4], -0.644 (inactive). Also, the cell count was determined as 7070 under setting [5], 6790 under setting [6], 6790 under setting [7] and 5780 under setting [4].
For the compound `CC(=O)c1c(C)c2cnc(Nc3ccc(N4CCNCC4)cn3)nc2n(C2CCCC2)c1=O`, the z-score runs as follows: under setting [5], -0.186 (inactive); under setting [1], -0.0747 (inactive); under setting [6], 0.0516 (inactive); under setting [2], 0.049 (inactive); under setting [7], 1.11 (inactive); under setting [3], 0.264 (inactive). Moreover, the z-score under setting [4] is -0.00116 (inactive) and 1.25 (inactive). In addition, the cell count reads like this: under setting [5], 4850; under setting [1], 4290; under setting [6], 4600; under setting [2], 4340; under setting [7], 3490; under setting [3], 4140. Further, the cell count under setting [4] was 4170 and 3080.
